# Mcl1-Bid inh: disrupts binding of human Mcl-1 to Bid peptide; 220,000 tested, 0.97% active; inhibition, % at 21.7 µM; Q07820; TR-FRET Mcl-1/Bid-Dy647 peptide binding, 1536-well;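 active = compounds that cut the binding signal by more than half at the single screening dose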;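 also: His-tagged Mcl-1 with europium anti-His antibody binding Bid BH3 peptide; 0% = Mcl-1 plus peptide wells and 100% = peptide-only wells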
# Target sequence (Q07820 whole entry, looked up): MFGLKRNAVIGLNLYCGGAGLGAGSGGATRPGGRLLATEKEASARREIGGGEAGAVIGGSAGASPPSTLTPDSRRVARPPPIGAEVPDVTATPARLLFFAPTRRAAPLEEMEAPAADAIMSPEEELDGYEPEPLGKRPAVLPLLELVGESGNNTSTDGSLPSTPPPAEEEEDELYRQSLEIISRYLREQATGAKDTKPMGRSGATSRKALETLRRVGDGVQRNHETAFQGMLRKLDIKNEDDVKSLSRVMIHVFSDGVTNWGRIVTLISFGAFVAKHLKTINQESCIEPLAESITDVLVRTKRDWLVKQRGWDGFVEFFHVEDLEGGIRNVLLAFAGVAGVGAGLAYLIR
# p47phox inh: p47phox (human) inhibition | P14598 | p47phox/p22phox peptide binding, fluorescence polarization, 2 h | inhibition, % at 24.7 µM | 220,000 tested, 0.53% active | AID 1274;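 active = inhibition above about 30%, limit read from the data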;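 also: 0% = p47phox with labelled peptide and 100% = labelled peptide alone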
# Mcl-1 Bim block: human Bim-Mcl-1 interaction inhibition; Q07820; Bead-based flow cytometry, Bim peptide-Mcl-1 binding; inhibition, % at 10 µM; 190,000 tested, 0.1% active; AID 1009; in the data active = inhibition above about 40%;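 also: 0% = no compound tracer wells and 100% = peptide blocker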
# 14-3-3 Bad PPI: disrupts binding of bovine 14-3-3 zeta to phospho-Bad peptide; inhibition, % at 21.7 µM; TR-FRET 14-3-3zeta/Dy647-pBad peptide displacement, 1 h; 220,000 tested, 0.71% active; P63103;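 active = inhibition above about 70%, limit read from the data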;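 also: 0% = full 14-3-3 plus peptide FRET controls and 100% = background without 14-3-3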
# Target sequence (P63103 whole entry, looked up): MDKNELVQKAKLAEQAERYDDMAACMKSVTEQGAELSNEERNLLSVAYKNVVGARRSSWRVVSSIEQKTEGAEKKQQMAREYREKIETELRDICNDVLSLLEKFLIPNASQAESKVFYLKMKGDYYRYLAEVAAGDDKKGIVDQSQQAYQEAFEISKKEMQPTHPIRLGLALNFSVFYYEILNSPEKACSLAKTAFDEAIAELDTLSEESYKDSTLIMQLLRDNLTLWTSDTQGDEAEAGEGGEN
# Mcl1-Noxa inh: Mcl-1/Noxa interaction inhibition | Q07820 | TR-FRET Mcl-1/Noxa peptide binding, 2 h | inhibition, % at 21.7 µM | 220,000 tested, 1.5% active | AID 1022;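 active = compounds that cut the protein-peptide binding signal by more than 50% relative to plate controls in a single-dose test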;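 also: His-tagged Mcl-1 with rhodamine Noxa BH3 peptide and terbium anti-His antibody; 0% = Mcl-1 plus Noxa peptide wells and 100% = peptide-only wells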
# Active calls of the source: *; nt = not tested or not shown; [ ] = another dose, or the depositor's remark. An excerpt weighted towards active compounds, which were near 3.1% of everything screened.
SMILES,Mcl1-Bid inh,p47phox inh,Mcl-1 Bim block,14-3-3 Bad PPI,Mcl1-Noxa inh
CCOC(=O)C(C(=O)OCC)c1cc(Br)c2noc3c2c1C(=O)c1ccccc1-3,-14.3,0.3,42.0*,-9.6,57.0*
CC1CCC2(CC1)NC(=O)N(CC(=O)Nc1sc3c(c1C(N)=O)CCC3)C2=O (stereo not drawn),-84.1,-27.7,3.0,24.0,64.4*
Cc1nnc2n1NC(c1ccc(Cl)cc1)C(C(=O)N1CCC(C)CC1)S2 (stereo not drawn),-30.9,2.0,0.0,-11.1,2.1
Nc1c(C(=O)NCCc2ccc(Cl)cc2)sc2ccc(S(=O)(=O)N3CCCCC3)cc12,-28.1,-5.5,-3.0,-12.8,2.3
O=C(/C=C/c1ccc(O)cc1)c1ccc(O)cc1O,0.7,-9.7,-4.0,-0.9,20.9
O=C(O)CC(c1cccc2ccccc12)N1Cc2ccccc2C1=O (stereo not drawn),-4.0,-4.3,-1.0,-4.2,12.3
CCN1CCCc2cc(CN(CCN3CCOCC3)C(=S)Nc3ccc(OC)c(OC)c3)ccc21,-66.2,-11.1,-1.0,3.0,25.1
Cc1cc2nnc(SCC(=O)N3CCCCC3)n2c(N)n1,3.1,-23.9,0.0,-1.8,-0.8
CCOc1ncccc1C(=O)N1CCN(c2cc(Cl)ccc2C)CC1,-30.6,-5.3,0.0,-9.9,7.8
O=C(O)C1Cc2ccccc2CN1S(=O)(=O)/C=C/c1ccccc1 (stereo not drawn),-31.3,-7.5,-3.0,85.6*,41.4
NS(=O)(=O)c1ccc(NCc2c(F)cccc2Cl)cc1,-5.8,-7.7,-3.0,3.8,17.4
O=C(NCCCN1CCOCC1)c1ccccc1,22.7,2.5,3.0,80.7*,14.0
CCc1cc2c(SCC(=O)Nc3cc(C)on3)ncnc2s1,-3.0,-13.5,-1.0,3.0,7.1
C/C(CC(=O)Nc1ccc(Cl)cc1Cl)=N\NC(=O)c1cnccn1,-31.3,-7.7,nt,-6.8,-6.2
O=C(O)COn1c(-c2ccccc2)nc2ccc([N+](=O)[O-])cc21,15.4,9.3,1.0,53.3,54.6*
COc1ccccc1/C=C1\SC(=S)N(CCC(=O)NC2=NCCS2)C1=O,-9.7,-57.8,-3.0,4.4,42.3
COc1cc2c(cc1OC)C(c1ccc(-c3ccc(Cl)cc3Cl)o1)=NCC2,12.8,-9.4,8.0,-4.0,27.8
COc1cccc(CNCc2ccc(SC)cc2)c1OC,-8.8,-4.4,3.0,7.6,4.5
NCC(c1ccccc1)c1c[nH]c2ccccc12 (stereo not drawn),-34.3,-13.7,47.0*,-10.2,6.6
c1ccc(Nc2cccc(Nc3ccccc3)n2)cc1,-21.1,-14.7,32.0,-6.4,71.5*
CN(C)S(=O)(=O)c1cccc(C(=O)OCC(=O)c2ccc3c(c2)NC(=O)CO3)c1,-12.4,2.9,89.0*,4.6,7.2
CCOC(=O)c1c(NC(=O)CSc2nncn2C)sc(C)c1C,-10.4,-9.6,0.0,4.8,-4.9
CC(=O)N1CCc2c(sc(NC(=O)c3ccc([N+](=O)[O-])o3)c2C#N)C1,-33.4,-11.8,-5.0,4.5,53.2*
CCN(CC)S(=O)(=O)c1ccc(OC)c(NC(=O)Cn2cnc3c2c(=O)n(C)c(=O)n3C)c1,7.9,-4.5,0.0,-18.7,-2.0
CC(NC(=O)Cn1cccc1C(=O)c1ccccc1)c1ccc2c(c1)OCCO2 (stereo not drawn),2.3,70.7*,-3.0,3.2,16.7
SMILES,Mcl1-Bid inh,p47phox inh,Mcl-1 Bim block,14-3-3 Bad PPI,Mcl1-Noxa inh
O=C(O)c1ccc(S(=O)(=O)Nc2ccc(O)c(Sc3nc4ccccc4s3)c2)cc1,-46.2,-30.5,0.0,12.1,50.8*
COc1cc(NC(=O)c2ccccc2)c(OC)cc1NC(=O)Cc1cccs1,-108.0,-3.5,0.0,0.8,61.5*
COc1cccc(OC)c1OCCCCCc1c(C)n[nH]c1C,29.4,2.7,0.0,80.8*,21.8
COc1cc(/C=N/NC(=O)c2ccc([N+](=O)[O-])cc2Cl)cc(Br)c1O,-42.4,-2.1,9.0,6.3,82.4*
CCN(CC)C(=O)C1=C(C)Nc2ncnn2C1c1cccnc1 (stereo not drawn),-34.6,25.4,-1.0,-1.2,5.9
COC(=O)c1cccc(C23CC4(C2)[C@H](CN(Cc2cccnc2)[C@@H]4c2ccccc2)C3c2ccccc2)c1 (stereo partly drawn),-34.7,-31.7,nt,-1.8,-24.2
O=C(COC(=O)/C=C/c1ccccc1Cl)NCCc1ccc(Cl)cc1Cl,-21.6,-7.8,-5.0,3.2,6.8
CCOc1ccc(NC(=O)COc2ccc(C(=O)NCCc3ccccc3)cc2)cc1,-14.3,-6.2,12.0,72.1*[fluorescence artefact?],-22.1
O=C(NC1CCCCC1)c1cc([N+](=O)[O-])[nH]n1,8.0,-2.9,0.0,-5.5,-14.9
O=C(Nc1ccc(S(=O)(=O)Nc2nccs2)cc1)/C(=C/c1ccccc1Cl)NC(=O)c1ccccc1,-68.4,-28.7,-12.0,5.6,93.6*
CC(Cc1c[nH]c2ccccc12)C(=O)O (stereo not drawn),-71.6,-1.6,2.0,51.6,56.6*
O=C(CCN1CCN(CCO)CC1)Nc1ccc(OCc2ccccc2)cc1,54.8*,-3.9,-1.0,5.5,47.2
COc1cccc(-n2c(C)cc(/C=C3/C(=N)N4C(=NC3=O)SN=C4S(C)(=O)=O)c2C)c1,-16.9,-49.2,2.0,-19.2,32.5
CN(C(=O)CSc1nnc(Nc2ccccc2)s1)c1c(N)n(Cc2ccccc2)c(=O)[nH]c1=O,-17.7,-10.9,8.0,-4.2,53.0*
O=C1/C(=C/c2cccs2)Sc2ccccc21,10.1,-1.5,75.0*,-9.2,37.8
COc1cc(-c2nc(-c3ccccc3)c(-c3cccs3)[nH]2)cc(OC)c1O,-29.2,-42.8,4.0,-2.5,54.7*
Cc1ccnc(NC(c2ccccc2O)c2oc(CO)cc(=O)c2O)c1 (stereo not drawn),9.9,-3.6,0.0,18.4,69.5*
COc1ccc(CNC(=O)c2ccc(-c3ccccc3)cc2)cc1OC,-17.1,-1.3,-6.0,0.8,-2.7
CC1CC(C)CN(CC(C)(C)NS(=O)(=O)c2ccc(Cl)cc2)C1 (stereo not drawn),-4.5,-9.8,1.0,-2.9,-3.5
Cc1c(O)ccc(/C=N/Nc2nc(-c3cccnc3)nc3ccccc23)c1O,-10.6,-89.9,nt,10.8,89.2*
O=C(Oc1ccc(Nc2ncnc3ccccc23)cc1)c1cccnc1,72.7*,1.0,-2.0,82.0*,43.8
Cn1c(NC(=O)Cc2ccc(F)cc2)cc(=O)n(C)c1=O,65.4*,3.3,0.0,8.6,-0.5
N#C/C(=C\c1ccc(O)c([N+](=O)[O-])c1)c1nc2ccccc2s1,16.3,-59.6,1.0,41.0,66.2*
CCOC(=O)C1(Cc2ccc(Cl)cc2)CCN(C(=O)c2cscn2)CC1,-11.9,-12.9,0.0,3.3,16.7
CCCCC(=O)Nc1ccccc1N1CCOCC1,-24.6,7.9,0.0,-4.7,17.9
SMILES,Mcl1-Bid inh,p47phox inh,Mcl-1 Bim block,14-3-3 Bad PPI,Mcl1-Noxa inh
CCN(C(=O)CSc1nnc(-c2ccc(Cl)cc2)n1C)C1CCS(=O)(=O)C1 (stereo not drawn),-18.8,3.8,-4.0,-10.6,6.7
N/C(=N\N=C\c1ccnc2ccccc12)SC1CC(=O)N(c2ccc(Br)cc2)C1=O (stereo not drawn),28.1,-7.7,-3.0,10.0,36.4
Cc1cc2nnc(SCC(=O)OC(C)C)n2c2ccccc12,-15.0,0.8,-3.0,9.0,10.6
CCC(=O)Nc1ccccc1C(=O)OCc1ccc(C(=O)c2ccccc2)cc1,-28.6,-10.1,-3.0,-2.7,-8.7
O=C(c1ccc(Oc2ccccc2)cc1)c1nc2c(n1O)CCCC2,-2.2,-76.8,0.0,-0.9,-0.1
Clc1cc(Br)ccc1OCCOCCN1CCOCC1,15.8,-3.2,1.0,61.2,nt
